Assay results as given in PubChem BioAssay AID1159580 (chemical genetic matrix, 2015).
The whole screen tested about 5,500 compounds, of which about 2,000 (36%) were called active. Another 18% or so got no clear call; they are omitted. No stated cut-off is given here; in the data, active means normalized growth mostly below about 0.91 (no sharp cut-off); inconclusive means no clear call, values can overlap the other calls; inactive means mostly above about 0.92. This is one part of the list.

Assay: chemical genetic growth profiling, strain panel (AID 1159580);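 further: tested at 20 µM; growth read once vehicle control cultures reached saturation at 30 °C; 1 = growth at the plate median or of vehicle wells; lower values mean less growth of the strain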
Details: S. cerevisiae deletion strains, growth OD

Measured: normalized growth

CC(C)N(C(=O)CCl)c1ccccc1
active: locus YDR392W, strain spt3, hits give low values 0.649 | locus YJL129C, strain trk1, hits give low values 1.23 [resistant]
inactive: locus YAL013W, strain DEP1, hits give low values 1.03 | locus YAL021C, strain ccr4, hits give low values 1.03 | locus YAL026C, strain drs2, hits give low values 1.04 | locus YAL030W, strain snc1, hits give low values 1.02 | locus YBL061C, strain skt5, hits give low values 1.01 | locus YBR009C, strain hhf1, hits give low values 0.949 | locus YBR021W, strain FUR4, hits give low values 1.07 | locus YBR023C, strain chs3, hits give low values 1.02 | locus YBR171W, strain sec66, hits give low values 1.01 | locus YBR229C, strain ROT2, hits give low values 1.02 | locus YBR231C, strain swc5, hits give low values 0.991 | locus YBR279W, strain paf1, hits give low values 0.993 | locus YCL011C, strain gbp2, hits give low values 1.01 | locus YCL016C, strain dcc1, hits give low values 1.01 | locus YCL029C, strain bik1, hits give low values 1.02 | locus YCL061C, strain MRC1, hits give low values 1.02 | locus YCL069W, strain vba3, hits give low values 1.01 | locus YCR088W, strain abp1, hits give low values 1.03 | locus YDL005C, strain med2, hits give low values 1.04 | locus YDL035C, strain GPR1, hits give low values 1.04 | locus YDL040C, strain nat1, hits give low values 1 | locus YDL074C, strain BRE1, hits give low values 1.05 | locus YDL101C, strain DUN1, hits give low values 1.02 | locus YDL134C, strain PPH21, hits give low values 1.02 | locus YDL185W, strain tfp1, hits give low values 1.02 | locus YDL192W, strain arf1, hits give low values 1.01 | locus YDR001C, strain nth1, hits give low values 1.01 | locus YDR069C, strain doa4, hits give low values 0.979 | locus YDR101C, strain arx1, hits give low values 1.02 | locus YDR137W, strain rgp1, hits give low values 1.08 | locus YDR150W, strain NUM1, hits give low values 1.03 | locus YDR159W, strain sac3, hits give low values 1.01 | locus YDR162C, strain NBP2, hits give low values 1.03 | locus YDR195W, strain ref2 0.917 | locus YDR297W, strain sur2, hits give low values 1.03 | locus YDR318W, strain mcm21, hits give low values 1.02 | locus YDR334W, strain swr1, hits give low values 1.01 | locus YDR335W, strain msn5, hits give low values 1.01 | locus YDR388W, hits give low values 1.02 | locus YDR502C, strain sam2, hits give low values 1.02 | locus YEL003W, strain gim4, hits give low values 1 | locus YEL037C, strain rad23, hits give low values 1.01 | locus YEL061C, strain CIN8 (second series), hits give low values 1.01 | locus YEL061C, strain CIN8, hits give low values 1.02 | locus YER015W, strain faa2, hits give low values 0.997 | locus YER016W, strain bim1, hits give low values 1.01 | locus YER110C, hits give low values 1.03 | locus YER111C, strain swi4, hits give low values 1.02 | locus YER155C, strain BEM2 (second series), hits give low values 1.01 | locus YER155C, strain BEM2, hits give low values 1.03 | locus YER167W, strain BCK2, hits give low values 1.03 | locus YFR010W, strain ubp6, hits give low values 0.985 | locus YGL078C, strain dbp3, hits give low values 1.03 | locus YGL086W, strain mad1, hits give low values 1.02 | locus YGL167C, strain pmr1, hits give low values 1.01 | locus YGL173C, strain kem1, hits give low values 1.03 | locus YGL227W, strain vid30, hits give low values 1.01 | locus YGL240W, strain doc1, hits give low values 0.977 | locus YGL248W, strain PDE1, hits give low values 1.04 | locus YGL253W, strain hxk2, hits give low values 0.941 | locus YGR078C, strain PAC10, hits give low values 1.02 | locus YGR135W, strain pre9, hits give low values 1.01 | locus YGR229C, strain SMI1, hits give low values 1.05 | locus YGR252W, strain gcn5, hits give low values 0.958 | locus YHR013C, strain ard1, hits give low values 0.881 | locus YHR027C, strain rpn1, hits give low values 1.01 | locus YHR030C, strain SLT2, hits give low values 1 | locus YHR079C, strain IRE1 (second series), hits give low values 1.02 | locus YHR094C, strain hxt1, hits give low values 1.01 | locus YHR129C, strain ARP1, hits give low values 1.04 | locus YHR142W, strain chs7, hits give low values 1.01 | locus YHR200W, strain rpn10, hits give low values 1.02 | locus YIL066C, strain RNR3, hits give low values 1.01 | locus YIL073C, strain SPO22, hits give low values 0.961 | locus YIL125W, strain kgd1, hits give low values 1.03 | locus YIR030C, strain dcg1, hits give low values 1.02 | locus YJL092W, strain hpr5, hits give low values 1.03 | locus YJL095W, strain BCK1 (second series), hits give low values 1.01 | locus YJL095W, strain BCK1, hits give low values 1.02 | locus YJL115W, strain asf1, hits give low values 1.03 | locus YJL134W, strain LCB3, hits give low values 1.03 | locus YJL154C, strain vps35, hits give low values 1.02 | locus YJL164C, strain tpk1, hits give low values 0.999 | locus YJL166W, strain qcr8, hits give low values 0.955 | locus YJL168C, strain set2, hits give low values 1 | locus YJL187C, strain SWE1 (second series), hits give low values 1.02 | locus YJL187C, strain SWE1, hits give low values 1.02
